Source: PubChem BioAssay
Records with an inconclusive call do not appear. Activity calls are given as the source filed them.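 How the source made its calls, unless noted: active means efflux inhibition above 0.42, the validation set average plus 4 SD; inconclusive means no clear call, values can overlap the other calls; inactive means the rest.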

What was measured:
[1] = rapamycin-like changes in RPL19A-GFP expression – cell-based, S. cerevisiae, multiplex flow cytometry, primary screen (AID 1862; in the data active means percent of DMSO control GFP below about 86%;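 further: lower values mimic rapamycin by blocking the RPL19A rise seen in DMSO cells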); settings: S. cerevisiae RPL19A-GFP strain, flow cytometry fluorescence, 3 h; at 10 µM; stronger effect = lower value
[2] = TOR pathway GLN3 branch reporter MEP2-GFP changes – S. cerevisiae, multiplex flow cytometry, primary screen (AID 1867;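 active means GFP response, as percent of the DMSO control, above the screen-wide mean plus 3 SD, about 139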;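 further: median GFP channel fluorescence of barcode-gated MEP2-GFP cells measured by flow cytometry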); settings: S. cerevisiae MEP2-GFP strain, 3 h, at 10 µM, stronger effect = higher value, 100% means same as DMSO wells
[3] = TOR pathway RTG branch CIT2 reporter changes – S. cerevisiae, GFP fusion, multiplex flow cytometry, primary screen (AID 1870;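 active means percent response above a set limit, the screen-wide mean plus 3 SD, cut at about 130% in these data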;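 further: barcoded CIT2-GFP strain pooled with four other GFP strains with rapamycin as positive control; median GFP fluorescence per well over plate mean of DMSO wells so 100% = DMSO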); settings: S. cerevisiae CIT2-GFP expression, 3 h, at 10 µM, stronger effect = higher value
[4] = TOR pathway LAP4-GFP level changes – S. cerevisiae, multiplex flow cytometry, primary screen (AID 1873;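 active means GFP signal, as percent of the solvent control, above the screen mean plus 3 SD, about 149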); settings: S. cerevisiae LAP4-GFP expression, 3 h, at 10 µM, stronger effect = higher value
[5] = yeast AGP1-GFP level changes, GLN3 branch – cell-based, multiplex flow cytometry, S. cerevisiae, primary screen (AID 1887;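 active means GFP signal above the screen-wide mean plus 3 SD, that is over about 124.5% of the solvent control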;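 further: AGP1-GFP fusion strain of S. cerevisiae within a five-strain barcoded multiplex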); settings: 3 h, at 10 µM, stronger effect = higher value
[6] = reduced mouse 2C T cell binding to pMHC/ICAM-1 vesicles – MLPCN validation set, flow cytometry, LFA-1/ICAM-1 modulator project, pilot screen (AID 2523;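 active means response below a set limit, under 55% cells CD8-positive and vesicle-bound, and CD8 cells' 90th-percentile brightness under 279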;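 on vesicle binding response: mean PE anti-B7-1 fluorescence of CD8+ cells relative to row control; 100% = QL9-loaded vesicles with DMSO vehicle in the same plate row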); settings: 2C mouse CD8+ T cells, at 7 µM, stronger effect = lower value; double positive events: measured here: CD8+/vesicle+ event percentage
[7] = molecular target: Integrin beta-1 (Homo sapiens) + Integrin alpha-4 (Homo sapiens) (UniProt P13612+P05556); test: alpha4beta1 integrin LIBS antibody binding reduction – U937 cells, HUTS-21 mAb, flow cytometry, validation set, VLA-4 allosteric modulator project, pilot screen (AID 2674;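 active means inhibition above 50%, about 3 SD of the validation set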;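 further: antibody binding induced by the VLA-4 ligand LDV present at three times its Kd; 0% = LDV ligand with antibody and no compound and 100% = antibody without LDV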); settings: HUTS-21 LIBS mAb binding, at 6.7 µM, stronger effect = higher value, binding induced by LDV ligand
[8] = calorie-restriction mimetic ROS inhibitors, yeast – validation compound set, pilot screen (AID 2706;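 active means superoxide response below 65% of plate, a cut near 3 SD across the whole screen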;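 further: yeast exposed to compound for one week at 30 degrees C before staining; 100% = mean of all compound wells on the same plate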); settings: S. cerevisiae aging, superoxide DHE fluorescence; at 10 µM; stronger effect = lower value
[9] = molecular target: Beta-adrenergic receptor kinase 1 (Homo sapiens) (UniProt P25098); test: GRK2 binders displacing RNA aptamer, biochemical, validation, human GRK2, bead flow cytometry (AID 488806;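 active means aptamer binding inhibition above 30%, about 3 SD of noise from non-fluorescent compounds; inactive means inhibition at or below 30%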); settings: bead-bound GRK2, FAM-aptamer displacement, at 10 µM, stronger effect = higher value
[10] = molecular target: Beta-2 adrenergic receptor (Homo sapiens) (UniProt P07550); test: agonist-induced loss of surface beta2AR – cell-based, FAP fluorogen, flow cytometry, validation set, pilot screen (AID 504459;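 active means percent response above 42, roughly 3 SD of non-fluorescent test compounds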;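 further: agonist-driven loss of surface beta2AR via internalization measured by FAP dye flow cytometry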); settings: Am2.2-beta2AR cells, at 10 µM, stronger effect = higher value
[11] = molecular target: AP-2 complex subunit beta (Homo sapiens) (UniProt P63010); test: beta-arrestin/AP2 interaction blockers – biochemical, validation set, GST-AP2 beads, flow cytometry, pilot screen (AID 504541;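 active means inhibition above 54%, about 3 SD of non-fluorescent compounds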;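 further: AP2 carries R879A mutation and is captured from E. coli lysate; bead-bound FITC arrestin peptide fluorescence measuring arrestin peptide binding to AP2; 0% = DMSO wells and 100% = excess unlabeled arrestin peptide control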); settings: FITC arrestin peptide, at 10 µM, stronger effect = higher value, AP2 beta2 appendage fragment, R879A mutant
[12] = cytosolic pH regulators acting via V-ATPase – S. cerevisiae, pHLuorin, HTS validation (AID 504600; in the data active means response above about 15%;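 further: plate controls were DMSO for no effect and reference compound for full effect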); settings: V-ATPase proton transport, at 10 µM, stronger effect = higher value
[13] = test system: anti-desmoglein-3 scFv antibody binding to human DSG3; test: blockers of pathogenic pemphigus antibody–desmoglein-3 binding – biochemical, validation compound set, bead-based, flow cytometry, pilot screen (AID 588368;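 active means binding below the plate cutoff, the plate median minus 3 SD, with a reading above zero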;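 further: signal is the median channel fluorescence of bead-bound GFP antibody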); settings: Protein G beads, DSG3-Fc, scFv-GFP binding, at 10 µM, stronger effect = lower value
[14] = Nile Red efflux blockade in pump-expressing yeast – validation compound set, multiplex, phenotypic, pilot screen (AID 588506);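 further: Nile Red retained in cells so higher fluorescence means more efflux inhibition; 0 = negative control wells and 1 = enniatin B 25 µM full block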; settings: S. cerevisiae pump-expressing triplex, Nile Red efflux flow cytometry; at 10 µM; stronger effect = higher value; the pumps come from Candida albicans
[15] = molecular target: ATP-binding cassette sub-family B member 6 (Homo sapiens) (UniProt Q9NP58); test: blockers of ABCB6-driven porphyrin uptake – K562-ABCB6 cells, flow cytometry, validation set, pilot screen (AID 588550;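 active means inhibition above the screen-wide mean plus 3 SD, about 51%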;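 further: 0% = DMSO wells and 100% = benzethonium chloride 70 µM positive control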); settings: K562-ABCB6 porphyrin accumulation, 1 h, at 10 µM, stronger effect = higher value
[16] = AML differentiation inducers, ER-HoxA9 marrow cells – cell-based, GFP/MAC1 double positive, flow cytometry, validation set, primary screen (AID 588685;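 active means differentiation response of at least 50%, scaled between solvent and reference control, from cells with both markers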;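 further: compound exposure lasts four days before antibody staining and flow analysis; 0% = DMSO wells and 100% = 5 µM fulvestrant positive control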); settings: stronger effect = higher value, normalized: vehicle 0, fulvestrant 100

Sequence of ATP-binding cassette sub-family B member 6 (Homo sapiens) (Q9NP58 whole entry, looked up): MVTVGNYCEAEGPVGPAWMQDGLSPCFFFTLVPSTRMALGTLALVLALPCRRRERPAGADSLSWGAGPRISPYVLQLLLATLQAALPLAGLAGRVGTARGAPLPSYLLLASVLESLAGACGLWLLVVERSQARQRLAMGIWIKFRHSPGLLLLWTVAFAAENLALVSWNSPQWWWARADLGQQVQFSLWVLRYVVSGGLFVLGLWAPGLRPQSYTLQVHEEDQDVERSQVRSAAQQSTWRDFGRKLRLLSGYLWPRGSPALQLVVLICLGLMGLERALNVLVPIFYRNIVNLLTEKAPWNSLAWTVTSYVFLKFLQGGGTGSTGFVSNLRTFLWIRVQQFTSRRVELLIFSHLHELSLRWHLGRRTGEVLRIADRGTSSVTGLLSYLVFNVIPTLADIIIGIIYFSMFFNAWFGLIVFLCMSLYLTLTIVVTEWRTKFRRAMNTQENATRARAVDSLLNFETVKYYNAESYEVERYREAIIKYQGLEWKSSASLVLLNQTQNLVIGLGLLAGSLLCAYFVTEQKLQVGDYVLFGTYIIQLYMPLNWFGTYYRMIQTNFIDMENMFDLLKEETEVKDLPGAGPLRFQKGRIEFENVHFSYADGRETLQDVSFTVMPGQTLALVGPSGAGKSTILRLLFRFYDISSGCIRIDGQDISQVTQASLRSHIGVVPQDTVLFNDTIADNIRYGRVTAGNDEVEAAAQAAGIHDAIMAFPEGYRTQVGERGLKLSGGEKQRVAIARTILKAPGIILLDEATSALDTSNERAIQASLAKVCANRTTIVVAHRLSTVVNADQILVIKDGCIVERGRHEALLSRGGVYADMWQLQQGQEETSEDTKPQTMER
Sequence of Integrin beta-1 (Homo sapiens) + Integrin alpha-4 (Homo sapiens) (P05556 whole entry, looked up): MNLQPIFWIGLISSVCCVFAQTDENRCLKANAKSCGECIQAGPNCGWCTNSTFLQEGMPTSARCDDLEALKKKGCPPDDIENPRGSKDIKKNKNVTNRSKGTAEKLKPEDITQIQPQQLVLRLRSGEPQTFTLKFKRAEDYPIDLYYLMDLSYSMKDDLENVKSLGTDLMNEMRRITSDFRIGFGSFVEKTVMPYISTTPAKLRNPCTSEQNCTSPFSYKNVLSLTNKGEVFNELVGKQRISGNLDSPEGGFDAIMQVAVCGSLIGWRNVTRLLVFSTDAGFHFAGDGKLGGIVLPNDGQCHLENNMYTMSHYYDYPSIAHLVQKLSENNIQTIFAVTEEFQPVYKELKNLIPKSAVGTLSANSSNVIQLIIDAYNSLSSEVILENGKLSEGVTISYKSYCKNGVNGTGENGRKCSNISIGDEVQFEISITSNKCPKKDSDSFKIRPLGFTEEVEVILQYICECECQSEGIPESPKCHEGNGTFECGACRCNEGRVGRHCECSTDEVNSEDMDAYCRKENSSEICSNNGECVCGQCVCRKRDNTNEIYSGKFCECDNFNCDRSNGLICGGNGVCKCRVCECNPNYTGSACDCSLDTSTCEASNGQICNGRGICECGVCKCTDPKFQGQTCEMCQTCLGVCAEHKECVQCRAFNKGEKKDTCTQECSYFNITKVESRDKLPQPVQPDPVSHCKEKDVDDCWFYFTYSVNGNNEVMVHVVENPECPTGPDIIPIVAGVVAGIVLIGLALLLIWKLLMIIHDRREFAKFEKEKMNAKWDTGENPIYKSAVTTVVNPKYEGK
Sequence of Integrin beta-1 (Homo sapiens) + Integrin alpha-4 (Homo sapiens) (P13612 whole entry, looked up): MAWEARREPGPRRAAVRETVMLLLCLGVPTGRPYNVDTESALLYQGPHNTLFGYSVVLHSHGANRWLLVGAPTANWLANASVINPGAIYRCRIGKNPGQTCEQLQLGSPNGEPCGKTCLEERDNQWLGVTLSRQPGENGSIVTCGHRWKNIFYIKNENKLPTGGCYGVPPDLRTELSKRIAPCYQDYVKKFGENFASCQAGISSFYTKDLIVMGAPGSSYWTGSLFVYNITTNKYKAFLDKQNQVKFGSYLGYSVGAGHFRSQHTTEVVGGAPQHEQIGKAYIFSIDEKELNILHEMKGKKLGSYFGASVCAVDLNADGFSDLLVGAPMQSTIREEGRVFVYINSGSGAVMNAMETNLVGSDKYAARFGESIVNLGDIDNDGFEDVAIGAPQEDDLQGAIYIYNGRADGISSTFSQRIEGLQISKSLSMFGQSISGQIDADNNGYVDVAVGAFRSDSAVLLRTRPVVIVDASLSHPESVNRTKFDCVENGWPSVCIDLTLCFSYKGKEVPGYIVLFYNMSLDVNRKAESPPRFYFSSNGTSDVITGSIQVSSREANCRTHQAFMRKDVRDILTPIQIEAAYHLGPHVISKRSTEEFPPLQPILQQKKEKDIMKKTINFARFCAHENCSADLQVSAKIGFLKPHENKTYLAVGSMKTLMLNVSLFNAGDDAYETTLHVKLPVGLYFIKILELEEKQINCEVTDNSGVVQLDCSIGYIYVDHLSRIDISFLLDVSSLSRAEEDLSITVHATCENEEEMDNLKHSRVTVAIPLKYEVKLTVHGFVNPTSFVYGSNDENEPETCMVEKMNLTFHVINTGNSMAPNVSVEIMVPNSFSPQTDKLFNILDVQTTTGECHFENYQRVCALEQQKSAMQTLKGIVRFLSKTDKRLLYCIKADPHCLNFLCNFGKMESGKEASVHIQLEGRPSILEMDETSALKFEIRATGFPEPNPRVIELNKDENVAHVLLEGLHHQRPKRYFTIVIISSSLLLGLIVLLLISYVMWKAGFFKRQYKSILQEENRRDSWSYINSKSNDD
Sequence of Beta-2 adrenergic receptor (Homo sapiens) (P07550 whole entry, looked up): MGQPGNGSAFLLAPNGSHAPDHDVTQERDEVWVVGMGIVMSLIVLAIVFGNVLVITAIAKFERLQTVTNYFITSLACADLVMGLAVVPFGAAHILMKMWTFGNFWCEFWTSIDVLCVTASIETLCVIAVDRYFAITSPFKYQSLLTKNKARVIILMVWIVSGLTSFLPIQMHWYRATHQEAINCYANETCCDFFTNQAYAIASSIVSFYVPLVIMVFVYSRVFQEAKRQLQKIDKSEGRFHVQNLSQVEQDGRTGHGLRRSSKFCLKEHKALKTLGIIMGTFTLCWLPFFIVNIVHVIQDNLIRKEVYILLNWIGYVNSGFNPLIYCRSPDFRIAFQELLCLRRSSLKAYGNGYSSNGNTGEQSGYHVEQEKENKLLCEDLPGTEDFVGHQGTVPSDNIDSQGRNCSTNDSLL
Sequence of Beta-adrenergic receptor kinase 1 (Homo sapiens) (P25098 whole entry, looked up): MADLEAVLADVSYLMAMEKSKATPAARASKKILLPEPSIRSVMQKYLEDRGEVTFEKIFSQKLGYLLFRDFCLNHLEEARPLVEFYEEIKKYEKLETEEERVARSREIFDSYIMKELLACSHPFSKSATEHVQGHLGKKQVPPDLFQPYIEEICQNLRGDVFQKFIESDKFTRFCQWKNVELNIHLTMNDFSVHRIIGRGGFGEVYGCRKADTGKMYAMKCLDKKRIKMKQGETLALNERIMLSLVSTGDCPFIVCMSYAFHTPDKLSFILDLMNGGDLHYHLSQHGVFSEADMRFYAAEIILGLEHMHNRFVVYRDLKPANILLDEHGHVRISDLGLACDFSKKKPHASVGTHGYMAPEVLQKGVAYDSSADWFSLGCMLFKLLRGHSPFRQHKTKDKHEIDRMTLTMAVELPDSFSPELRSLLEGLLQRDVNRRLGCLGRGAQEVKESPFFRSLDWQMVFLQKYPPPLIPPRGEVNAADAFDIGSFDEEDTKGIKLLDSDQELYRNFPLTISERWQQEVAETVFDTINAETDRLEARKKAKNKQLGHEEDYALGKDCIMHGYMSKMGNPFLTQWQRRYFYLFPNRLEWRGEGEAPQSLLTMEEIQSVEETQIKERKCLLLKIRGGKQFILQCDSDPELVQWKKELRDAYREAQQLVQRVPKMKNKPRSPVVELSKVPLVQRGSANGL
Sequence of AP-2 complex subunit beta (Homo sapiens) (P63010 whole entry, looked up, the tested form may be a part, one chain of several): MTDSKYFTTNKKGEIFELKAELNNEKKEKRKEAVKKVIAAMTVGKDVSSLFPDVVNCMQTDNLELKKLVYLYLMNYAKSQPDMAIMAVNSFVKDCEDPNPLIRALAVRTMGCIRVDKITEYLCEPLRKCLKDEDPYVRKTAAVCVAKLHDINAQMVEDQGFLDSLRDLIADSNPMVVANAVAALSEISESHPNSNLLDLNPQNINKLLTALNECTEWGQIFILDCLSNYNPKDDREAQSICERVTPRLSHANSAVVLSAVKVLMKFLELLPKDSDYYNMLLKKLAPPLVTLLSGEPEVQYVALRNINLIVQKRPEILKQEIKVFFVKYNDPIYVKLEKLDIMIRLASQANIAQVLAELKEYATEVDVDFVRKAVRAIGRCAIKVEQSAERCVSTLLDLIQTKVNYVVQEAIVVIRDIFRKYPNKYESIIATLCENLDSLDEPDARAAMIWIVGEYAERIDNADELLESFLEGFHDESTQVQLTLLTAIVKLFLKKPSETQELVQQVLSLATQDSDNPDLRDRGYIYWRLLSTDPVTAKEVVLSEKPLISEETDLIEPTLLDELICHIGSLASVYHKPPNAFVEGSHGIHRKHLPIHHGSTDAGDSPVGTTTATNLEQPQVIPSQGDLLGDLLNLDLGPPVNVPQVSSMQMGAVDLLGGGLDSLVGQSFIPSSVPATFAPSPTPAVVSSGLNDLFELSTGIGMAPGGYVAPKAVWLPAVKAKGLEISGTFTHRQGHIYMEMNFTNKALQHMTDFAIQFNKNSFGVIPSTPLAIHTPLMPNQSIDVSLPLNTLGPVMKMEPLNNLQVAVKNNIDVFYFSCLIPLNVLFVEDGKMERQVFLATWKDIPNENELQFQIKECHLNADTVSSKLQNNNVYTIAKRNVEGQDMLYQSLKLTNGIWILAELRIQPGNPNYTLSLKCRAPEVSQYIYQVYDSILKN

SMILES	percent of DMSO control GFP [1]	GFP response vs DMSO [2]	percent response of DMSO control [3]	GFP response vs DMSO [4]	GFP response, % of DMSO [5]	double positive events [6] [%]	vesicle binding response [6]	inhibition [7]	superoxide response (% of plate) [8]	aptamer binding inhibition [9]	response [10]	inhibition [11]	response [12]	binding (% of control) [13]	efflux inhibition (fraction of control) [14]	inhibition [15]	differentiation response [16]
O=C(NCc1ccc2c(c1)OCO2)c1ccc2c(c1)OCCO2	101% (inactive)	105% (inactive)	105% (inactive)	92.6% (inactive)	101% (inactive)	61	132% (inactive)	11% (inactive)	104% (inactive)	-1% (inactive)	0.83% (inactive)	-6.32% (inactive)	-0.38% (inactive)	103% (inactive)	-0.21 (inactive)	11% (inactive)	20.3% (inactive)
c1ccc(Nc2ccccn2)nc1	98.6% (inactive)	105% (inactive)	88.2% (inactive)	115% (inactive)	100% (inactive)	59.3	190% (inactive)	-3.16% (inactive)	97.5% (inactive)	3% (inactive)	-8.84% (inactive)	-0.14% (inactive)	-2.96% (inactive)	103% (inactive)	0.26 (inactive)	4% (inactive)	7.2% (inactive)
S=C(NCCOCCOCCNC(=S)Nc1ccccc1)Nc1ccccc1	98.6% (inactive)	103% (inactive)	86.3% (inactive)	108% (inactive)	97.4% (inactive)	64.8	250% (inactive)	-22.3% (inactive)	134% (inactive)	3% (inactive)	2.38% (inactive)	-17% (inactive)	6.24% (inactive)	99.9% (inactive)	0.55 (active)	4% (inactive)	5.6% (inactive)
Cc1cc(C)cc(Nc2nc3c([nH]2)c(=O)n(C)c(=O)n3C)c1	102% (inactive)	105% (inactive)	112% (inactive)	103% (inactive)	105% (inactive)	63.9	212% (inactive)	6.95% (inactive)	89.7% (inactive)	-6% (inactive)	6.07% (inactive)	61% (active)	-8.26% (inactive)	102% (inactive)	-0.14 (inactive)	-9% (inactive)	10.1% (inactive)
O=C(CCCN1C(=O)/C(=C\c2cccs2)SC1=S)Nc1ccccn1	103% (inactive)	99.7% (inactive)	92.4% (inactive)	99.1% (inactive)	96.8% (inactive)	61.7	154% (inactive)	-2.43% (inactive)	115% (inactive)	2% (inactive)	-9.49% (inactive)	-9.99% (inactive)	-5.78% (inactive)	94% (inactive)	0.35 (inactive)	-5% (inactive)	-7.5% (inactive)
CC(C)COCC(CN(Cc1ccccc1)c1ccccc1)N1CCCC1 (stereo not drawn)	93.5% (inactive)	121% (inactive)	104% (inactive)	74.3% (inactive)	91.9% (inactive)	61.3	119% (inactive)	1.61% (inactive)	116% (inactive)	-2% (inactive)	8.3% (inactive)	-11.8% (inactive)	0.91% (inactive)	113% (inactive)	0.16 (inactive)	8% (inactive)	-0.82% (inactive)
O=C1C(Cc2ccccc2)NC(=S)N1c1ccccc1 (stereo not drawn)	96.1% (inactive)	105% (inactive)	92% (inactive)	115% (inactive)	99.4% (inactive)	60.7	179% (inactive)	-14.1% (inactive)	98.2% (inactive)	5% (inactive)	-16.9% (inactive)	-7.42% (inactive)	13.2% (inactive)	98.7% (inactive)	-0.24 (inactive)	9% (inactive)	-28% (inactive)
CCOC(=O)c1c(O)c2c([nH]c1=O)CCCC2	100% (inactive)	91.9% (inactive)	101% (inactive)	102% (inactive)	96% (inactive)	69.7	109% (inactive)	-34.6% (inactive)	101% (inactive)	3% (inactive)	-11% (inactive)	17.2% (inactive)	-2.71% (inactive)	99.3% (inactive)	0.01 (inactive)	9% (inactive)	5.6% (inactive)
CCC(=O)O[C@]1(C(=O)CCl)[C@@H](C)C[C@H]2[C@@H]3CCC4=CC(=O)C=C[C@]4(C)[C@@]3(F)[C@@H](O)C[C@@]21C	99.8% (inactive)	103% (inactive)	106% (inactive)	91.5% (inactive)	106% (inactive)	64.6	228% (inactive)	-9.13% (inactive)	120% (inactive)	4% (inactive)	11.3% (inactive)	3.88% (inactive)	-2.3% (inactive)	97.9% (inactive)	1.03 (active)	-10% (inactive)	-13.3% (inactive)
